# Source: PubChem (several laboratories)
# H9c2 protect – myocardial damage modulation in H9c2 cells; H9c2 cardiomyocytes, H2O2 injury protection, ATPLite, 2 h; protection from H2O2 cell death, % at 20 µM; actives 0.63% (n = 360,000);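 active = compounds giving at least 50% protection of heart cells from peroxide-induced death in the single-dose screen, raw or plate-pattern-corrected value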;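 note: 0% = DMSO wells with peroxide and 100% = DMSO wells without peroxide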
# Efflux pump mplx – inhibitors of Candida antifungal efflux pumps expressed in yeast; inhibition, % at 10 µM; actives 0.44% (n = 330,000); S. cerevisiae Candida pump triplex, Nile Red efflux;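 active = plate passing quality check with inhibition over a set limit, or well fluorescence over plate mean plus 4 SD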;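 note: Nile Red retained in pooled yeast measured as flow cytometry median fluorescence; 0% = buffer negative control and 100% = Enniatin B positive control; higher means more Nile Red kept so more efflux inhibition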
# PHOSPHO1 block – PHOSPHO1 (human) inhibition | recombinant PHOSPHO1, absorbance phosphatase assay | inhibition, % at 13.3 µM | actives 1.1% (n = 290,000) | AID 1565; in the data active = inhibition above about 60%
# Calb FLC – C. albicans growth modulation with fluconazole; C. albicans CaCi-2 (fluconazole-resistant clinical isolate) + fluconazole, Alamar Blue growth, 48 h; growth inhibition, % (concentration not given with the values); actives 0.57% (n = 300,000); AID 1979;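 active = growth inhibition above about 58% in most replicates, limit read from the data, passing the limit was not always enough; inconclusive = exactly half the replicates above a set limit; inactive = most replicates below a set limit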;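 note: all wells also contain fluconazole at 8 µg/ml as a sub-toxic cotreatment; 0% = median of DMSO wells and 100% = median of geldanamycin control wells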
# KCC2 mod – KCC2 (human) Cl- transport modulation; Q9H2X9; KCC2 cells, thallium flux FluoZin-2 fluorescence; B-score of Tl+ flux slope (higher = more flux/activation; lower = inhibition) at 10 µM; actives 2.2% (n = 190,000); AID 1456;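 active = thallium flux slope and its plate-corrected score both differing from the plate sample mean at a set confidence after two filtering rounds, in either direction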;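 note: slope of fluorescence scaled to starting intensity during 10 to 20 s after thallium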
# Target sequence (Q9H2X9 whole entry, looked up): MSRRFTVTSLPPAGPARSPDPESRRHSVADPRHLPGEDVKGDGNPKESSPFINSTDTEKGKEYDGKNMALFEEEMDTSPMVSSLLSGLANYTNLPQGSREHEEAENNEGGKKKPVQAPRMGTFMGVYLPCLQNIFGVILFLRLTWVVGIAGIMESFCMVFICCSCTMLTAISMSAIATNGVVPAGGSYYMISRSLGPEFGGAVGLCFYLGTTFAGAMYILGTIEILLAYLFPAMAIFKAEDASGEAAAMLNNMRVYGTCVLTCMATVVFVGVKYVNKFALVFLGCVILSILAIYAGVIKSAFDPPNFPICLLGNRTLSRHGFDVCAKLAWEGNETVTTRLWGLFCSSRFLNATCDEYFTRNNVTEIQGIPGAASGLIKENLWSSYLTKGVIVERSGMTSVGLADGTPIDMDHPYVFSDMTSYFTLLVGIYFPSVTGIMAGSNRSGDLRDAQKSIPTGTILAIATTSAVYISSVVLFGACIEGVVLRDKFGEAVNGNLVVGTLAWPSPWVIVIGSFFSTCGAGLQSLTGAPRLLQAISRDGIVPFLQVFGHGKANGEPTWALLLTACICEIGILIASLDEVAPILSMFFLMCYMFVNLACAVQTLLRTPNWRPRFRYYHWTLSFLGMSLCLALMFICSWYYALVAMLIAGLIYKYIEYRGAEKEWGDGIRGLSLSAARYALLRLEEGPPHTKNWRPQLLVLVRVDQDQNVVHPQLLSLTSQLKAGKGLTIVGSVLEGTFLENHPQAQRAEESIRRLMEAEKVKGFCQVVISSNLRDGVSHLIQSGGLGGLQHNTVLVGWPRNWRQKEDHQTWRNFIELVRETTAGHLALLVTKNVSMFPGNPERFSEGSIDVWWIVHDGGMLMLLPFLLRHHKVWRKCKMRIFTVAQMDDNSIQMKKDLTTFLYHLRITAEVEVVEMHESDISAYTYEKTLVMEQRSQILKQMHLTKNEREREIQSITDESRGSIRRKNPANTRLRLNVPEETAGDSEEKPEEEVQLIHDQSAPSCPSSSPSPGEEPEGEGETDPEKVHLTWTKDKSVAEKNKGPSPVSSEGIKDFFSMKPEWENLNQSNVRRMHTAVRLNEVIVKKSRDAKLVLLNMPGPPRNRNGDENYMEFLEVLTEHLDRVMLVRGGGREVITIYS
# KCC2 secondary – confirmation of human KCC2 transport modulators | shares compounds with KCC2 mod | HEK293-KCC2, thallium flux, FluoZin2 fluorescence; active compounds read high | normalised thallium flux (F/F0 slope) at 10 µM | actives 15% (n = 3,700) | AID 1713;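 active = thallium flux slope above the same plate's solvent-only control mean plus 3 SD; inconclusive = the two replicate wells disagree; inactive = no significant difference from solvent-only control wells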
# KCC2 bumet counter – thallium flux persisting under bumetanide in KCC2 cells, counter-screen secondary assay. HEK293-KCC2 + bumetanide/ouabain, thallium flux FluoZin2; active compounds read high. actives 49% (n = 3,700). normalized thallium flux at 10 µM. shares compounds with KCC2 mod;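 active = thallium entry rate above the same plate's blocked-transporter control wells by more than 3 SD; inconclusive = the two repeat wells disagree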;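 note: raw slope of fluorescence over initial fluorescence between 10 and 20 s after thallium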
# KCC2 secondary2 – KCC2 (human) modulation, second secondary assay; shares compounds with KCC2 mod; HEK293-KCC2, thallium flux FluoZin2 fluorescence; actives lie on both sides; F/F0 rise rate, 10–20 s post-thallium; normalized thallium flux at 10 µM; actives 23% (n = 3,700);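 active = thallium flux slope more than 3 SD above or below the plate's solvent-only control mean, mostly below; inconclusive = the two repeat wells disagreed; inactive = no significant shift from solvent-only controls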;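 note: raw slope with 0.1% DMSO as baseline and bumetanide as block control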
# HEK counter1 – parental HEK flux effect, counter-screen. shares compounds with KCC2 mod. HEK293 parental cells, thallium flux FluoZin2, ouabain; baseline-ratio fluorescence slope, 10–20 s after thallium. thallium flux rate (normalised fluorescence) at 10 µM. actives 46% (n = 3,700);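 active = thallium flux rate significantly above the same plate's solvent-only control wells, beyond their mean plus 3 SD; inconclusive = the two replicate wells gave conflicting results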
# KCC2 retest ouab – KCC2 (human) modulation, ouabain retest. shares compounds with KCC2 mod. HEK293-KCC2, thallium flux FluoZin2 fluorescence; bidirectional: low = inhibitor, high = activator. raw Tl+ flux slope (below DMSO = inhibition, above = activation) at 10 µM. actives 48% (n = 3,700). AID 1717;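 active = thallium flux slope beyond 3 SD from same-plate DMSO control mean in most replicates, usually higher, sometimes lower; inconclusive = repeat tests gave conflicting results; inactive = no significant difference from controls in most replicates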;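 note: slope of initial-normalized fluorescence between seconds 10 and 20 after thallium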
# HEK counter2 – acts in parental HEK cells, second KCC2 counter-screen. shares compounds with KCC2 mod. HEK293 parental, thallium flux FluoZin-2 fluorescence slope. thallium flux slope at 10 µM. actives 33% (n = 3,700);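 active = thallium flux slope above the same plate's solvent-control mean plus 3 SD in both duplicate wells; inconclusive = duplicate wells that disagreed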;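 note: run without ouabain in cells lacking the KCC2 cotransporter; slope of fluorescence scaled to its starting value between 10 and 20 s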
# Starred values were filed as active, the others as inactive; ? = inconclusive; . = no result given. An excerpt weighted towards active compounds, which were near 3.3% of everything screened.
SMILES,H9c2 protect,Efflux pump mplx,PHOSPHO1 block,Calb FLC,KCC2 mod,KCC2 secondary,KCC2 bumet counter,KCC2 secondary2,HEK counter1,KCC2 retest ouab,HEK counter2
O=C(NC(=S)Nc1ccc2c(c1)OCO2)c1ccc(Cl)cc1,-5,0,-9,-1,8.2*,0.0093,0.012*,0.039,?,0.026*,0.012
Cc1c(C(=O)NCc2n[nH]c(=S)n2-c2ccc(F)cc2)cccc1[N+](=O)[O-],3,0,-2,-6,-0.18,.,.,.,.,.,.
COc1ccc(-c2cc(-c3ccc(O)cc3)nc(N)c2C#N)cc1,-5,0,13,-5,.,.,.,.,.,.,.
Cc1ccccc1C1c2[nH]c3ccccc3c2C[C@H]2C(=O)N(c3ccccc3C(=O)NCCN3CCOCC3)C(=O)N12 (some centres undefined),29,0,-2,25,.,.,.,.,.,.,.
O=C(Cn1c(=O)oc2cccnc21)Nc1ccccc1Oc1ccc(Cl)cc1Cl,.,0,32,1,-1.9,.,.,.,.,.,.
CCOCCCn1c(C)nc2c(c1=O)c1nc3ccccc3nc1n2-c1ccc2c(c1)OCCO2,.,0,43,-2,0.97,.,.,.,.,.,.
Cc1ccc(-c2nc(=S)c3c(n2Cc2ccco2)CC(C)(C)OC3)cc1,1,0,-72,17,.,0.017*,0.025*,0.033,0.011*,0.028,0.012*
O=C(NCCc1ccncc1)Nc1cccc(Cl)c1,5,0,4,-8,.,.,.,.,.,.,.
O=C1C2C3C=CC(CC3)C2C(=O)N1/N=C/c1c(O)ccc2ccccc12 (centres undefined),1,0,32,12,3.3*,0.009,0.006,0.031,0.0077,0.022,0.01
CCCn1nnc(NCc2ccc(OCc3cccs3)c(OC)c2)n1,-1,0,-28,-3,-2.9*,0.0069,0.0046,0.028,0.0073,?,0.01
CCn1c(CSc2nc3ccccc3n2C)nc2ccccc21,6,0,-10,24,-4*,?,0.0038,0.022*,?,0.014*,0.0095
CC[C@@]1(C(=O)OC)N[C@H](CN(C)S(=O)(=O)c2ccc(C(C)(C)C)cc2)[C@@H]2C(=O)N(C)C(=O)[C@@H]21,1,0,.,.,.,.,.,.,.,.,.
CCOC(=O)N1CCN(C(=S)NC(=O)c2cccc(OC)c2)CC1,2,0,.,.,.,.,.,.,.,.,.
CC(OC(=O)Cn1cnc2c1c(=O)n(C)c(=O)n2C)C(=O)Nc1ccc(Cl)cc1 (centres undefined),-1,0,.,2,.,.,.,.,.,.,.
COc1cc(OC)cc(C(=O)NC(=S)Nc2ccc3[nH]c(=O)[nH]c3c2)c1,-1,0,10,-2,.,.,.,.,.,.,.
COc1ccc(OC)c(/C(O)=C/C(=O)C(=O)Nc2cc(C)ccc2OC)c1,21,0,13,-10,4*,0.0058,0.022*,0.036,0.016*,0.027*,0.018*
N#Cc1ccccc1CSc1nc2ccc(NC(=O)c3ccccc3C(=O)O)cc2s1,6,0,2,-49,-3.6*,0.0078,0.005,0.037,0.0037,0.017*,0.01
COc1ccccc1Oc1ccc(N2CC(C(=O)OCC(=O)c3ccccc3)CC2=O)cc1 (centres undefined),9,1,32,6,.,.,.,.,.,.,.
C=CCSc1ncnc2sc(C)c(C)c12,-6,0,-6,9,4.8*,0.011,0.023*,0.034,0.013*,0.025,0.013*
Cc1ccc(NC(=O)CCc2nnc3ccc(NCc4ccco4)nn23)cc1,-4,0,38,-2,.,.,.,.,.,.,.
CCOc1cc(N2CCOCC2)c(OCC)cc1NC(=O)Cc1ccc(OC)c(OC)c1,1,0,6,7,-4.7*,0.0088,0.0054,0.031,0.008,0.019,0.01
COc1ccc(CCC(=O)N2CCN(S(=O)(=O)c3ccc(OC)c([N+](=O)[O-])c3)CC2)cc1,-3,.,.,.,.,.,.,.,.,.,.
O=C(c1ccc2c3n(nc2c1)-c1ccc(Cl)cc1CO3)N1CCCCC1,-8,0,40,3,-2.2*,0.0067,0.0048,?,0.0079,?,0.012
O=C(c1cccs1)N1C[C@H](O)[C@@H](n2cc(-c3ccc(F)cc3)nn2)C[C@@H]1c1ccccc1,-3,.,.,.,.,.,.,.,.,.,.
CCOc1ccccc1-c1nnc(SCC(=O)NC2CC2)n1CC,-1,0,.,.,.,.,.,.,.,.,.
SMILES,H9c2 protect,Efflux pump mplx,PHOSPHO1 block,Calb FLC,KCC2 mod,KCC2 secondary,KCC2 bumet counter,KCC2 secondary2,HEK counter1,KCC2 retest ouab,HEK counter2
COc1ccc(OCCNc2cc(N3CCOCC3)ccc2[N+](=O)[O-])cc1,33,0,19,18,-4.7*,0.0083,0.0061,0.034,0.0074,0.021,0.011
CCC(OC(=O)C1=Cc2ccccc2OC1)C(=O)NCc1ccco1 (centres undefined),-3,0,37,-21,-2.8*,0.0078,0.0069,0.032,0.0075,?,0.011
C/C(=N\NC(=S)Nc1cccc(C)c1)c1cc2ccccc2o1,18,0,-183,-23,26*,0.0064,0.077*,0.051*,0.038*,0.058*,0.041*
Cc1noc(C)c1S(=O)(=O)N(CC(=O)Nc1ccc2c(c1)OCO2)c1ccc(C(C)C)cc1,-9,0,-13,.,-0.3,.,.,.,.,.,.
CCNC(=S)NN=C1CCC(C(C)(C)C)CC1 (centres undefined),-4,0,52,-26,3.3*,0.0069,0.0066*,0.028,0.0092*,0.02,0.011
Cn1c(Cc2cccs2)nnc1SCC(=O)Nc1ccccc1F,3,0,.,3,.,.,.,.,.,.,.
Cc1ccc(-c2csc(Cc3nc(-c4cc5ccccc5oc4=O)cs3)n2)cc1,-16,0,-79,0,.,0.017,0.0051,0.029,0.007,0.016,0.0097
O=C(NCc1cccnc1)C1CC(=O)N(c2ccc(Cl)cc2)C1 (centres undefined),-3,0,-18,-17,-2.8,.,.,.,.,.,.
c1cncc(-c2nnc(SCc3cccc4ccccc34)o2)c1,-20,0,-13,4,-4.3*,0.0087,0.0064,0.029,0.0064,0.02,0.0092
Cc1ccc(Nc2nc3ccccc3c(=O)s2)cc1C,5,0,-3,-8,17*,0.0072,0.031*,0.043*,0.026*,0.039*,0.028*
